Data from PubChem BioAssay.
Active and inactive are the calls of the source.

Experiments:
[1] = tested on: PRMT1 (protein arginine N-methyltransferase 1); experiment: PRMT1 binders on small-molecule microarrays, primary screen, biochemical, small-molecule microarray, 635 nm fluorescence (AID 1088); conditions: small-molecule microarray binding, higher = more signal;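 further: binding of Prmt1 protein to compounds spotted on small-molecule microarray slides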
[2] = yeast growth modulation, basal conditions, primary screen, YJM789 clinical isolate, OD600, 24 h (AID 1089);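 further: growth of clinical yeast isolate S. cerevisiae YJM 789 seeded 1000 cells per well; test concentration not given here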; conditions: S. cerevisiae YJM789 growth, higher = more signal, called active from +8 up or from −8 down
[3] = fission yeast growth modulation, primary screen, strain 972, OD600, 24 h, no modulator (AID 1090);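 further: basal condition with compound alone and no growth modifier present; test concentration not given here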; conditions: S. pombe 972 growth, higher = more signal, called active from +8 up or from −8 down
[4] = S. cerevisiae growth modulation with rapamycin, primary screen, strain BY4716, OD600, 96 h (AID 1091); conditions: higher = more signal, called active from +8 up or from −8 down; further: test concentration not given here
[5] = biological target: Torsin-1A-interacting protein 2 (Homo sapiens) (UniProt Q8NFQ8); experiment: LULL1 binders on small-molecule microarray, primary screen, cell lysate, human LULL1 lysate, 635/667 nm fluorescence (AID 1092); conditions: hLULL1 lysate binding, 635 nm fluorescence, higher = more signal;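 further: probe is lysate of COS7 cells overexpressing human LULL1; score merges per-feature 667 nm fluorescence with signal-to-noise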
Torsin-1A-interacting protein 2 (Homo sapiens), sequence (Q8NFQ8 whole entry, looked up): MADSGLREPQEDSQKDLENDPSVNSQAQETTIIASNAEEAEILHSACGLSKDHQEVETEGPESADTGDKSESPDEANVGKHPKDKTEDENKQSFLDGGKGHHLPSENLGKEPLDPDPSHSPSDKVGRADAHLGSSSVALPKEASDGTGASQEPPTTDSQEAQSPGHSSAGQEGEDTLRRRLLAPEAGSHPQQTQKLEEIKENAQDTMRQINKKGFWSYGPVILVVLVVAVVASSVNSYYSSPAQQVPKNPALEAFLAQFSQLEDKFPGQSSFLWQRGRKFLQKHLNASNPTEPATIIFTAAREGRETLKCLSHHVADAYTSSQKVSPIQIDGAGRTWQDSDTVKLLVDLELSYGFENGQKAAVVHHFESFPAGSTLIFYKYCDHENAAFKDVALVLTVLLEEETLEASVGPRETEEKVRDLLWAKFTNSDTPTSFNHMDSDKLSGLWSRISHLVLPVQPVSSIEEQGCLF

[6] = E. coli growth modulation, two-sided OD650, primary screen, E. coli filamentation project, strain DRC41, 24 h (AID 1093); conditions: OD650, 24 h, higher = more signal, called active from +8 up or from −8 down;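 further: MC1000 strain lacking acrAB efflux and sulA so SOS filamentation is blocked; test concentration not given here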
[7] = small-molecule microarray binders of probe aLefty2, primary screen, biochemical, biotinylated probe, 635/667 nm fluorescence (AID 1094); conditions: higher = more signal;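 further: score merges spot fluorescence near 667 nm with spot signal-to-noise ratio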
[8] = tested on: Noggin (protein binding on small-molecule microarray); experiment: Noggin binders on small-molecule microarray, primary screen, biochemical, 635/667 nm fluorescence (AID 1095); conditions: 635 nm fluorescence, higher = more signal;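 further: score merges 667 nm feature fluorescence with signal to noise over triplicate slides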
[9] = biological target: Neurogenic locus notch homolog protein 3 (Homo sapiens) (UniProt Q9UM47); experiment: NOTCH3 binders on small-molecule microarray, primary screen, biochemical, 635/667 nm fluorescence (AID 1096); conditions: NOTCH3 binding, 635 nm fluorescence, higher = more signal
Neurogenic locus notch homolog protein 3 (Homo sapiens), sequence (Q9UM47 whole entry, looked up): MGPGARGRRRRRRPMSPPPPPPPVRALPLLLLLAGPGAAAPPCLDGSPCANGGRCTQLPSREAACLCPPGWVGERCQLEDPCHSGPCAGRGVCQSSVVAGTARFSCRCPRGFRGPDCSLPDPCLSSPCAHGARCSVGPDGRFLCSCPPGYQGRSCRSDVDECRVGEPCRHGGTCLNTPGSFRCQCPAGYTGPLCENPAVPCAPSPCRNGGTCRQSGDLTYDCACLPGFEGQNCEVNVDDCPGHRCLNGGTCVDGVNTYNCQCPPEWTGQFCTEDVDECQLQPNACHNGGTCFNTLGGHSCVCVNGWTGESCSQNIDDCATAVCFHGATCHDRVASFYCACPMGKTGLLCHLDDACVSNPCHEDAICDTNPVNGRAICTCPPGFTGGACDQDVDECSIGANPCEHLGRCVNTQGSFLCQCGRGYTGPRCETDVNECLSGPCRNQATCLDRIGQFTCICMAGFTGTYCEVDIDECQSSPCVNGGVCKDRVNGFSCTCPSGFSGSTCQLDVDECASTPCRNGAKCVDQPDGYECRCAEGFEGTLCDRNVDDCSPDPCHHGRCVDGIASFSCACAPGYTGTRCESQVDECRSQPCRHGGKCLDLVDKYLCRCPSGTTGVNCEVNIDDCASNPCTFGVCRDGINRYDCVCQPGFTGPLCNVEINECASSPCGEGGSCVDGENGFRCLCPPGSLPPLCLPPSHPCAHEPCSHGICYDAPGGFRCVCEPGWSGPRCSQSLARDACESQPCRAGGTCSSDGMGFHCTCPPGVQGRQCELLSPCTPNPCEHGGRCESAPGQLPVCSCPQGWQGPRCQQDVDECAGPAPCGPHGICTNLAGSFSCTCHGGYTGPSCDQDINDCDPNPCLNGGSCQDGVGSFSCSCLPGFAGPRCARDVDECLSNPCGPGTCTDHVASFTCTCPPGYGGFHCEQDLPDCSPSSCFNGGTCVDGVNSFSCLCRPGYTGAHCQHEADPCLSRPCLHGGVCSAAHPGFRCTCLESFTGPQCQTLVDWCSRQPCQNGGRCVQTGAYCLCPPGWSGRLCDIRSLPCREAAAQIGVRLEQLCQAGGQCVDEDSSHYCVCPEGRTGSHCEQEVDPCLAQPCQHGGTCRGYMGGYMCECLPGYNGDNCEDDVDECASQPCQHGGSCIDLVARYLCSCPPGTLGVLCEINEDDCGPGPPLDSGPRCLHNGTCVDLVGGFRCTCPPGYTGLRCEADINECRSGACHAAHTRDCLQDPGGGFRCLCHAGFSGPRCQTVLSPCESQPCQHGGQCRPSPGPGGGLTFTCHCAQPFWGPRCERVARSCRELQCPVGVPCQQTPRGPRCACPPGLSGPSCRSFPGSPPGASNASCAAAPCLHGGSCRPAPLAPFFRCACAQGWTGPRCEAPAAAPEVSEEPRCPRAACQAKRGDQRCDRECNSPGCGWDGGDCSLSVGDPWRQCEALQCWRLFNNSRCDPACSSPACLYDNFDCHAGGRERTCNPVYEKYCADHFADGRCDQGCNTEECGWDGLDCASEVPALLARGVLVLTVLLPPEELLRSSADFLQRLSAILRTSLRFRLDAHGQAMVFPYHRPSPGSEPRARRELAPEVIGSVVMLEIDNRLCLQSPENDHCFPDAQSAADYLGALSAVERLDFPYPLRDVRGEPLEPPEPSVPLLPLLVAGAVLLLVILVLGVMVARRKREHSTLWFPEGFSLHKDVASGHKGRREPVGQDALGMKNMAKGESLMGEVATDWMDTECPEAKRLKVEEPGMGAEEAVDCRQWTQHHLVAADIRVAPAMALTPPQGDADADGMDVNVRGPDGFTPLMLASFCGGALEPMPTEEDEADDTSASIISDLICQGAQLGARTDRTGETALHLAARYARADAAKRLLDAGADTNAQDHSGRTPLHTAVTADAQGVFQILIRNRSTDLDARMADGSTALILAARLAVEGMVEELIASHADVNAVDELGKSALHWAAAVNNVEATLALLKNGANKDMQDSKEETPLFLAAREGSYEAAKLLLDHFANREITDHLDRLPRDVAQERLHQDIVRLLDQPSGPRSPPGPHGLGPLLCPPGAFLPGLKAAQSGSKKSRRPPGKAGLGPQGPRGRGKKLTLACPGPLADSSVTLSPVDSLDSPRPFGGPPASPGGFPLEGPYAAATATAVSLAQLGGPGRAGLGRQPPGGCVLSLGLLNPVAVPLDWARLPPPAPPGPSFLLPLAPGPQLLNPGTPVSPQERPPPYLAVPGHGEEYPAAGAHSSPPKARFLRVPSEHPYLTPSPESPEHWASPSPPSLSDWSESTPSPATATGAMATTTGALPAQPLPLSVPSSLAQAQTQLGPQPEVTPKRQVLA

[10] = small-molecule microarray binders of probe aEGFR, primary screen, biochemical, biotinylated probe, 635/667 nm fluorescence (AID 1097); conditions: higher = more signal;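 further: probe is a biotinylated anti-EGFR antibody binding compounds printed on slides; score combines fluorescence near 667 nm and signal to noise of each spot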

SMILES	composite z-score [1]	z-score [2]	z-score [3]	z-score [4]	composite z-score [5]	z-score [6]	composite z-score [7]	composite z-score [8]	composite z-score [9]	composite z-score [10]
Cc1ccc(S[C@]2(C(=O)NC3CC3)CC(=O)N(C3Cc4ccccc4C3)[C@@H]2c2ccc(CO)cc2I)cc1	0.198	-0.192 (inactive)	-2.85 (inactive)	3.27 (inactive)	1.67	0.844 (inactive)	-0.0771	-0.992	-0.847	-0.269
COC(=O)c1c2oc(c1C(=O)OC)C(=O)N[C@H](Cc1ccccc1)Cn1cc(nn1)C1(CCCCC1)NC(=O)N[C@H](CO)CC2	0.286	1.92 (inactive)	-0.261 (inactive)	-0.691 (inactive)	1.46	2.01 (inactive)	-0.124	0.292	-0.147	-0.158
COCCOC(=O)N1C(=O)[C@@]2(c3cc(C#CCC(C(=O)OC)C(=O)OC)ccc31)[C@H](c1ccc(O)cc1)N1[C@H](c3ccccc3)[C@H](c3ccccc3)OC(=O)[C@H]1[C@@H]2C(=O)N1CCc2cc(OC)c(OC)cc2C1	1.54	0.344 (inactive)	-1.01 (inactive)	0.157 (inactive)	2.56	0.794 (inactive)	-0.103	1.12	0.8	0.0353
CC1C2C(CCCO)=CC(C3C(=O)N(C)C(=O)C23)N1Cc1cccc(OC(F)(F)F)c1 (stereo not given)	1.53	0.573 (inactive)	-0.951 (inactive)	1.61 (inactive)	3.13	0.964 (inactive)	0.156	0.148	0.769	0.1
C=C[C@@H](CO)NS(=O)(=O)c1ccc(Br)cc1	-0.635	-3.08 (inactive)	-3.63 (inactive)	-1.27 (inactive)	-0.361	3.54 (inactive)	-0.24	-0.275	-1.85	-0.164
CO[C@H]1O[C@H](CO)[C@@H](OC(=O)Nc2cccc(F)c2)[C@H](OC(=O)c2cc3ccccc3[nH]2)[C@H]1OC(=O)c1cc2ccccc2[nH]1	0.669	-2 (inactive)	0.201 (inactive)	0.296 (inactive)	0.338	-0.178 (inactive)	-0.15	0.696	0.0453	-0.1
C=C(/C=C\CNS(=O)(=O)c1ccc(C)cc1)[C@H](O)[C@H]1CCCN1S(=O)(=O)c1ccccc1[N+](=O)[O-]	-0.196	1.89 (inactive)	1.09 (inactive)	35.1 (active)	0.782	0.753 (inactive)	-0.139	0.177	0.221	-0.0567
CC(C)C[C@@H]1NC(=O)[C@H]2C[C@@H](C(=O)O)[C@@H](c3cccc(OCCO)c3)N2C1=O	0.779	0.395 (inactive)	-0.907 (inactive)	-0.529 (inactive)	2.06	0.767 (inactive)	0.276	0.492	0.632	0.0588
COC(=O)C1(CC(C)C)C=C2C(=C(C)C(=O)C2C)CN1 (stereo not given)	-0.999	-0.355 (inactive)	0.543 (inactive)	0.202 (inactive)	2.1	-0.698 (inactive)	0.374	-0.054	0.379	0.449
COc1cc(CO)cc(I)c1O[C@H]1C=C(C(=O)NCCO)C[C@@H](N(CCN2CCOCC2)C(=O)C2CCCO2)[C@@H]1O (stereo not given in full)	-0.15	0.383 (inactive)	-0.455 (inactive)	0.0665 (inactive)	0.206	2.54 (inactive)	-0.172	0.34	-0.204	-0.0106
CC(C)C[C@@H]1NC(=O)[C@@H]2C[C@H](C(=O)NCCCCCCNC(=O)CS)[C@H](c3ccc(O)cc3)N2C1=O	1.53	0.279 (inactive)	0.101 (inactive)	0.971 (inactive)	2.93	1.27 (inactive)	0.0277	1.26	1.11	0.0886
CC(=O)NCCCC[C@@H]1NC(=O)[C@H]2C[C@@H](C(=O)O)[C@@H](c3cccc(OCCO)c3)N2C1=O	1.54	0.341 (inactive)	-0.198 (inactive)	-0.453 (inactive)	2.49	-0.147 (inactive)	0.122	1.58	1.11	0.189
CCCNC(=O)[C@@]1(Sc2ccc(C)cc2)CC(=O)N(Cc2cc(C(F)(F)F)cc(C(F)(F)F)c2)[C@@H]1c1ccc(CO)cc1	0.805	-0.0276 (inactive)	-1.16 (inactive)	-0.835 (inactive)	1.8	-0.212 (inactive)	-0.122	-1.13	-0.542	-0.165
[N-]=[N+]=NCc1ccccc1[C@H]1OC(c2ccc(OCCCO)cc2)=N[C@@]1(Cc1ccccc1N=[N+]=[N-])C(=O)O	1.57	-0.467 (inactive)	-4.46 (inactive)	-1.66 (inactive)	2.78	-0.0765 (inactive)	0.359	0.145	1.06	0.0783
COC(=O)[C@@]1(Cc2ccc(F)cc2)[C@H]2c3cc(C(=O)N(C)C)n(CCF)c3C[C@H]2CN1C(=O)c1ccccc1	-0.0162	-2.02 (inactive)	0.287 (inactive)	-0.318 (inactive)	2.35	1.25 (inactive)	0.265	0.104	-0.0282	-0.0896
CCCCC(=C=CC[C@@H](O)c1ccc(OCCO)cc1)CCO	0.571	-0.026 (inactive)	-1.56 (inactive)	-1.06 (inactive)	1.6	0.639 (inactive)	-0.135	0.424	-0.0085	-0.333
C[C@]1(C(=O)NC2CC2)c2ccccc2C(=O)N(Cc2cc(F)cc(C(F)(F)F)c2)[C@H]1c1ccc(CO)cc1	1.52	0.257 (inactive)	-0.194 (inactive)	0.217 (inactive)	3.29	0.299 (inactive)	-0.188	-0.104	0.518	-0.312
O=C(NCCN1CCOCC1)[C@@H]1c2ccccc2C(=O)N(CC23CC4CC(CC(C4)C2)C3)[C@H]1c1ccc(CO)cc1	1.55	-0.43 (inactive)	-1.27 (inactive)	0.223 (inactive)	3.23	0.534 (inactive)	0.0735	0.495	1.05	0.0353
CCOC(=O)C1=CC[C@@H](c2ccccc2)N(S(=O)(=O)c2ccc(C)cc2)[C@@H]1C#N	0.712	-0.671 (inactive)	-2.08 (inactive)	0.529 (inactive)	2.69	0.405 (inactive)	0.0979	-0.59	0.749	-0.013
CC(C)N1CC=CC23O[C@@H]4/C=C\CCCOC(=O)C4[C@H]2C(=O)N(C(C)CO)[C@@H]3C1=O (stereo not given in full)	0.336	-1 (inactive)	-1.09 (inactive)	-1.08 (inactive)	1.95	1.8 (inactive)	-0.174	-1.25	-0.155	-0.297
COc1ccc(C#Cc2ccc3c(c2)[C@]2(C(=O)N3)[C@H](c3ccccc3OCCO)N3[C@H](c4ccccc4)[C@H](c4ccccc4)OC(=O)[C@H]3[C@@H]2C(=O)NC[C@H](O)c2ccccc2)cc1	1.54	2.42 (inactive)	2.18 (inactive)	2.92 (inactive)	3	2.11 (inactive)	-0.0168	1.58	1.08	0.095
C=CCOC(=O)[C@H]1[C@@H]2C(=O)O[C@@H](c3ccccc3)[C@@H](c3ccccc3)N2[C@@H](c2ccc(OCCOC(=O)[C@H]3C[C@H]4C(=O)NCC(=O)N4[C@H]3c3cccc(OCCO)c3)cc2)[C@]12C(=O)Nc1ccc(I)cc12	1.54	1.29 (inactive)	0.682 (inactive)	3.48 (inactive)	2.78	0.0763 (inactive)	-0.172	1.69	1.06	0.0389
C=C[C@H](OC)[C@@H](O)c1ccc(OC)c(O)c1	-1.84	0.0615 (inactive)	0.242 (inactive)	-0.0251 (inactive)	-0.456	-0.0822 (inactive)	-0.0783	-0.81	-0.436	-0.258
CC[C@@H](O[Si](C#C[Si](C(C)C)(C(C)C)C(C)C)(C(C)C)C(C)C)c1cn([C@H](C)c2ccccc2)nn1	0.991	0.685 (inactive)	0.0803 (inactive)	0.529 (inactive)	0.382	0.612 (inactive)	-0.148	0.391	0.785	-0.0332
[N-]=[N+]=Nc1ccccc1C[C@]1(C(N)=O)COC(c2ccc(OCCCO)cc2)=N1	-0.0424	-0.684 (inactive)	-0.846 (inactive)	0.0643 (inactive)	2.84	0.0474 (inactive)	0.538	-0.863	-0.0154	0.516
CC1CC/C=C\[C@H]2OC34C=CCN(C(C)C)C(=O)[C@H]3N(C(C)CO)C(=O)[C@@H]4C2C(=O)O1 (stereo not given in full)	0.216	0.0052 (inactive)	0.285 (inactive)	-0.448 (inactive)	0.476	1.62 (inactive)	-0.172	0.202	0.41	-0.158
CCCCN1CC=CC23O[C@@H]4/C=C\CCCOC(=O)C4[C@H]2C(=O)N(CCCCCCO)[C@@H]3C1=O (stereo not given in full)	0.988	-0.917 (inactive)	-0.818 (inactive)	-0.771 (inactive)	3.56	1.79 (inactive)	-0.19	-0.676	-0.0185	-0.262
CN1C(=O)C2C(C1=O)C1C=C(CCCO)C2C(C2CC2)N1C (stereo not given)	0.74	-1.39 (inactive)	-0.339 (inactive)	-0.517 (inactive)	2.52	-0.797 (inactive)	-0.0812	-0.21	-0.312	-0.0922
